Rows were chosen to be rich in hits. Some 6% of all compounds tested hit in one or more screens of this group.
D1 agonist – Allosteric Agonists of the Human D1 Dopamine Receptor: qHTS | D(1A) dopamine receptor (Homo sapiens), P21728 | HEK293 T-REx D1 cells, calcium flux, agonist mode | activation, % at 2 µM | actives 1% (n = 360,000) | AID 504660, 2011; in the data active = activation above about 30%; also: 0% is about no effect
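Agonism was scored from calcium flux recorded over 180 s (1 read/s) after pintool compound addition, following a 10-cycle baseline. Cells were inducible force-coupled HEK293 TREx D1, plated overnight at 30 C and loaded with no-wash calcium dye.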
D1 potentiator – Potentiators of Human D1 Dopamine Receptor: qHTS; D(1A) dopamine receptor (Homo sapiens), P21728; HEK293 TREx D1 cells, calcium flux, dopamine EC20 potentiation; potentiation, % at 10 µM; actives 0.036% (n = 360,000); AID 504651, 2011; in the data active = potentiation above about 30%; also: 0% is about no effect
DRD3 antagonist – qHTS of D3 Dopamine Receptor Antagonist: qHTS | actives 2.5% (n = 360,000) | AID 652054, 2013 | max response, negative = inhibition, % | D3R cells, DiscoveRx beta-arrestin luminescence, antagonist mode; active compounds read low; in the data active = max response below about -50%; also: % is scaled to controls: 0 for no effect and ±100 for the full control effect
Target sequence (P35462 whole entry, looked up): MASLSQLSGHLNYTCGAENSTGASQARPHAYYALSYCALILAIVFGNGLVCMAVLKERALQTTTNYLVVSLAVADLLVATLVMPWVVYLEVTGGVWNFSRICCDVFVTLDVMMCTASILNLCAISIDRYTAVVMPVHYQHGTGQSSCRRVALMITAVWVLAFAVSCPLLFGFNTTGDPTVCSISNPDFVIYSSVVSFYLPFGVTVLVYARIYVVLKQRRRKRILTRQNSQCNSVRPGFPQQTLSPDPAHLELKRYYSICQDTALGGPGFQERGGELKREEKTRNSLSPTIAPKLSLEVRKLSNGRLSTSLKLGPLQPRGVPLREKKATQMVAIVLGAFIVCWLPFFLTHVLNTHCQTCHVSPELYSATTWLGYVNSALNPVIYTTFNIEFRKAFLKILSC
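Cells plated overnight at 1500 cells/well, then exposed to library compounds with dopamine controls for 90 minutes at 37 degrees C. DiscoveRx reagent added for 30–60 minutes at room temperature; luminescence read, quantitative HTS format.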
D1 antagonist – Antagonist of Human D 1 Dopamine Receptor: qHTS; HEK293 TREx D1 cells, calcium flux, dopamine EC80; active compounds read low; activity change, negative = inhibition, % at 10 µM; actives 3.2% (n = 360,000); AID 504652, 2011; in the data active = activity change below about -30%; also: % is scaled to controls: 0 for no effect and ±100 for the full control effect
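Antagonism measured as reduced calcium response to an EC80 dopamine addition following 180 s compound pre-read; cells were inducible HEK293 Trex D1 plated overnight at 30 C, read kinetically at 1 cycle/sec.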
DRD3 agonist – qHTS of D3 Dopamine Receptor Agonist: qHTS. D(3) dopamine receptor (Homo sapiens), P35462. D3R DiscoveRx beta-arrestin cells, luminescence, 90 min. max activation, %. actives 0.58% (n = 410,000); in the data active = max activation above about 30%; also: 0% is about no effect
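Agonist mode: compounds and dopamine controls were applied to plated cells for 90 min at 37 degrees C after an overnight attachment at 1500 cells/well. Luminescent read-out followed 30 - 60 minutes at room temperature with DiscoveRx detection reagent.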
* hit, by the source's call.

Results for COc1cccc(C(=O)CCN[C@@H](C)[C@H](O)c2ccccc2)c1 ?
DRD3 agonist: -12

Results for CN1CCCN(C(=O)COc2cccc(C(F)(F)F)c2)CC1 ?
D1 agonist: 1; D1 potentiator: -2; DRD3 antagonist: -89*; D1 antagonist: -7; DRD3 agonist: 2

How did CN1C2CCC1/C(=C/c1ccccn1)C(=O)/C2=C\c1ccccn1 do in these assays?
D1 agonist: 6; D1 potentiator: 3; DRD3 antagonist: -70*; D1 antagonist: 2; DRD3 agonist: -20

How did O=C(COc1ccccc1)N1CCN(C2CCCC2)CC1 do in these assays?
D1 agonist: 1; D1 potentiator: -8; DRD3 antagonist: inconclusive; D1 antagonist: -17; DRD3 agonist: -4

What do the screens show for `CNC(C)Cc1ccc2c(c1)OCO2` (stereo not drawn)?
DRD3 agonist: -16

How did CCOC(=O)C(O)(c1ccc(NC(=S)NC(=O)c2ccc(Cl)cc2Cl)cc1)C(F)(F)F (stereo not drawn) do in these assays?
D1 agonist: 44*; D1 potentiator: -10; DRD3 antagonist: inconclusive; D1 antagonist: -3; DRD3 agonist: -11

Results for CN1C(=O)NC(=O)C2(Cc3ccccc3N3CCOCC32)C1=O (stereo not drawn) ?
D1 agonist: 4; D1 potentiator: -6; DRD3 antagonist: 15; D1 antagonist: -32*; DRD3 agonist: 3

How did CNC(=O)Oc1ccccc1C(=O)Nc1ccccc1 do in these assays?
DRD3 agonist: 2

What do the screens show for `CC1=NN(c2ccccc2)C(=O)C1/C=C1/C(=O)NC(=O)N(c2cc(C)cc(C)c2)C1=O` (stereo not drawn)?
D1 agonist: 5; D1 potentiator: -1; DRD3 antagonist: 1; D1 antagonist: -37*; DRD3 agonist: -10

Results for Cc1[nH]c2ccccc2c1C1=CCNCC1 ?
D1 agonist: -1; D1 potentiator: 2; DRD3 antagonist: inconclusive; D1 antagonist: 4; DRD3 agonist: -24

Results for CCC(C)(S(=O)(=O)CC)S(=O)(=O)CC ?
DRD3 agonist: -2

How did C[C@@H]([C@H](O)c1ccccc1)N(C)C do in these assays?
DRD3 agonist: 8

What do the screens show for `CCOC(=O)NC(O)C(Cl)(Cl)Cl` (stereo not drawn)?
DRD3 agonist: 3

Results for CC1=C[C@@H]2c3cccc4[nH]cc(c34)C[C@H]2N(C)C1 ?
D1 agonist: 31*; D1 potentiator: -10; DRD3 antagonist: -22; D1 antagonist: -37*; DRD3 agonist: 54*

What do the screens show for `CCOP(=S)(OCC)O/N=C(\C#N)c1ccccc1`?
DRD3 agonist: -2

How did COc1ccccc1N1CCN(CCc2c[nH]c3cc4c(cc23)OCO4)CC1 do in these assays?
DRD3 antagonist: -79*; DRD3 agonist: -27

How did Cc1ccccc1CN1C(=O)CN=C(c2ccccc2)c2cc(Cl)ccc21 do in these assays?
D1 agonist: 5; D1 potentiator: 0; D1 antagonist: 0; DRD3 agonist: -14

What do the screens show for `CCC1=CCN(CCc2c(C)[nH]c3ccccc23)CC1`?
DRD3 antagonist: -63*; DRD3 agonist: -56

Results for O=C(COc1ccccc1)N1CCN(C/C=C/c2ccccc2)CC1 ?
D1 agonist: 3; D1 potentiator: 8; DRD3 antagonist: inconclusive; D1 antagonist: 4; DRD3 agonist: 0

Assay outcomes deposited in PubChem BioAssay by National Center for Advancing Translational Sciences (NCATS).
